Laboratory results reported in PubChem BioAssay (Tox21).
Records with an inconclusive call do not appear. Calls of active or inactive are those of the source. Calls follow the shape of the dose curve; as a rule, active = well fitted cell-killing curve with a large enough effect in the repeat runs; inconclusive = weak or mixed curves, or effect the other way; inactive = flat fitted curve, though single readings scatter.

Assay: qHTS assay to identify small molecule antagonists of the retinoid acid receptor (RAR) signaling pathway - cell viability counter screen (AID 1159551); also: nearly all actives have a fitted effect of over 35% in size
Conditions: C3RL4 cells viability, ATP luminescence (CellTiter-Glo), 6 h; series mostly up to 92.4 µM; activity change, negative = cytotoxicity: at the top concentration
Excerpt: U.S. Tox21 Program National Center for Advancing Translational Sciences [NCATS] NIH Chemical Genomics Center [NCGC] U.S. Environmental Protection Agency [EPA] National Institutes of Environmental Health Sciences [NIEHS] National Toxicology Program [NTP] U.S. Food and Drug Administration [FDA] Tox21 Assay Overview: All-trans Retinoic acid (atRA) is the potent natural metabolite of retinol and plays an important role in normal embryonic development and maintenance of cellular phenotype in adult animals. atRA is the activating ligand for the retinoic acid receptors (RARs) which form heterodimers with retinoid X receptors (RXRs) on the retinoic acid response element (RARE). Through activation of the RAR/RXRs nuclear receptors, atRA regulates the transcription of a large number of protein-coding genes and regulatory RNAs. Intracellular levels of atRA are controlled by the retinol signaling pathway (RSP) that regulates the biosynthesis and catabolism of atRA to maintain physiological levels. Chemicals that interfere with the RSP can cause abnormal intracellular levels of atRA and therefore are potential developmental toxicants. To assess compounds for the potential adverse effect on embryonic development through interfering with retinol signaling, a cell-based RARE luciferase reporter gene assay was used. C3RL4 cell line (OARSA/CFSAN/FDA, Laurel, MD) was used to screen Tox21 10K compound library for identifying inhibitors of the RSP. Also cytotoxicity was assessed by determining the viability of cells based on the quantitation of ATP.
Tox21 Assay Protocol Summary: C3RL4 cells were seeded at 1,000/well in 4 uL of assay medium into white solid 1,536-well tissue culture plates (Greiner Bio-One North America Inc. Monroe, NC) using a Multidrop Combi (Thermo Scientific, Waltham, MA) dispenser. After incubation at 37 C and 5% CO2 for an overnight, 23 nL of compounds dissolved in DMSO, positive control or DMSO only were transferred by a Pintool station (Kalypsys, San Diego, CA). One ul of 1 uM (final concentration) of Retinol was added right after the compound addition by using a Flying Reagent Dispenser (FRD) (Aurora Discovery, San Diego, CA). After 6 hr incubation at 37 C and 5% CO2, 5 uL of CellTiter-Glo reagent (Promega Corporation, Madison, WI) was added to each assay plate using an FRD. Luminescence was quantified on a ViewLux plate reader (PerkinElmer, Waltham, MA) after 30 min incubation at room temperature.
% is scaled to controls: 0 for no effect and ±100 for the full control effect.

| SMILES | activity change, negative = cytotoxicity |
| --- | --- |
| CCC/C(=N\OCC)C1=C(O)CC(CC(C)SCC)CC1=O (stereo not given) | 6.4% (inactive) |
| C=CC1CC=CCC1 (stereo not given) | -0.261% (inactive) |
| CC(=O)[C@H]1CC[C@H]2[C@@H]3CC[C@H]4C[C@H](O)CC[C@]4(C)[C@H]3C(=O)C[C@]12C | 0.949% [at 42.5 µM] (inactive) |
| C[C@]12CC[C@H]3[C@@H](CCC4=CC(=O)CC[C@@]43C)[C@@H]1CC[C@@H]2C(=O)O | 2.69% [at 42.5 µM] (inactive) |
| ClCC(Cl)(Cl)Cl | 3.43% (inactive) |
| O=C(CCCN1CCC(n2c(=O)[nH]c3ccccc32)CC1)c1ccc(F)cc1 | -6.99% [at 42.5 µM] (inactive) |
| C#C[C@]1(O)C=C[C@H]2[C@@H]3CCC4=CC(=O)CC[C@@H]4[C@H]3CC[C@@]21CC | -1.47% [at 42.5 µM] (inactive) |
| CC(C)CC(N(C)C)C1(c2ccc(Cl)cc2)CCC1 (stereo not given) | -3.71% [at 42.5 µM] (inactive) |
| CCCSP(=S)(OCC)Oc1ccc(Cl)cc1Cl (stereo not given) | -1.06% (inactive) |
| Nc1cnn(-c2ccccc2)c(=O)c1Cl | -0.0224% (inactive) |
| O=C1OC(c2ccc(O)c(S(=O)(=O)O)c2)(c2ccc(O)c(S(=O)(=O)O)c2)c2c(Br)c(Br)c(Br)c(Br)c21 | -0.164% [at 42.5 µM] (inactive) |
| CCOP(=S)(Oc1cnc(C(C)(C)C)nc1)OC(C)C (stereo not given) | -1.24% (inactive) |
| C[C@]1(O)CC[C@H]2[C@@H]3CCC4=CC(=O)CC[C@]4(C)[C@@]3(F)[C@@H](O)C[C@@]21C | 6.11% (inactive) |
| CC1CCC(=O)O1 (stereo not given) | 1.94% (inactive) |
| Cc1ncc(CNC(=O)N(CCCl)N=O)c(N)n1 | -1.72% [at 42.5 µM] (inactive) |
| CC1=C(C(=O)Nc2ccccc2)S(=O)(=O)CCO1 | 10.4% (inactive) |
| CNCC(=O)c1ccc(O)c(O)c1 | -0.296% [at 42.5 µM] (inactive) |
| OCCSCSCCO | -0.111% (inactive) |
| CCCCC(=O)Cl | 1.68% (inactive) |
| N#Cc1c(Cl)cccc1Cl | 4.34% (inactive) |

| SMILES | activity change, negative = cytotoxicity |
| --- | --- |
| COC(=O)c1c(C(F)F)nc(C(F)(F)F)c(C2=NCCS2)c1CC(C)C | 0.814% (inactive) |
| CCc1cc2c(s1)-n1c(C)nnc1CN=C2c1ccccc1Cl | 3.72% [at 42.5 µM] (inactive) |
| CCC(C)n1c(=O)[nH]c(C)c(Br)c1=O (stereo not given) | 0.881% (inactive) |
| CCC#N | 0.974% (inactive) |
| NC(=O)O | 4.17% (inactive) |
| CN(C)CCc1ccc(O)cc1 | 1.66% [at 42.5 µM] (inactive) |
| CNC(=O)Oc1ccc(N(C)C)c(C)c1 | 1.33% (inactive) |
| ClCC(Cl)Cl | 3.93% (inactive) |
| CCCCCCI | 1.01% (inactive) |
| N#CCNCC#N | 0.699% (inactive) |
| CCN(CC)c1nc(C)cc(OP(=S)(OC)OC)n1 | -0.616% (inactive) |
| O=[N+]([O-])c1cccc(O)c1 | 3.77% (inactive) |
| OC(Cn1cncn1)(c1ccc(F)cc1)c1ccccc1F (stereo not given) | 0.968% (inactive) |
| O=P(O)(Oc1ccccc1)Oc1ccccc1 | 3.88% (inactive) |
| CCOC(=O)/C=C(C)/C=C/C[C@@H](C)CCCC(C)C | -1.9% (inactive) |
| COC(=O)C(C)Oc1ccc(Oc2ccc(Cl)cc2Cl)cc1 (stereo not given) | -0.429% (inactive) |
| NC(=S)C(N)=S | -0.102% (inactive) |
| COc1ncc(F)c2nc(S(=O)(=O)Nc3c(F)cccc3F)nn12 | 0.674% [at 42.5 µM] (inactive) |
| C[C@]12CC[C@H]3[C@@H](CC=C4C[C@@H](O)CC[C@@]43C)[C@@H]1CC[C@@H]2O | -0.513% [at 42.5 µM] (inactive) |
| Cc1ncsc1CCCl | 2.65% [at 42.5 µM] (inactive) |
